PLK1 PBD inh: PLK1 (human) polo-box domain binding inhibition; 2.8% of 360,000 active; Plk1 PBD binding of FITC phosphopeptide, fluorescence polarization; Potency, µM, for inactives: max response, negative = inhibition, usual class: inhibitors; further: series mostly up to about 57 µM; nearly all actives have a fitted effect of over 65% in size
TDP1 block: inhibitors of human tyrosyl-DNA phosphodiesterase TDP1; Q9NUW8; recombinant TDP1, AlphaScreen DNA substrate cleavage; Potency, µM (series often up to 130 µM), for the others: at the top dose activity change, negative = inhibition, hits mostly inhibitors; 0.28% of 350,000 active; further: nearly all actives have a fitted effect of over 40% in size
Target sequence (Q9NUW8 whole entry, looked up): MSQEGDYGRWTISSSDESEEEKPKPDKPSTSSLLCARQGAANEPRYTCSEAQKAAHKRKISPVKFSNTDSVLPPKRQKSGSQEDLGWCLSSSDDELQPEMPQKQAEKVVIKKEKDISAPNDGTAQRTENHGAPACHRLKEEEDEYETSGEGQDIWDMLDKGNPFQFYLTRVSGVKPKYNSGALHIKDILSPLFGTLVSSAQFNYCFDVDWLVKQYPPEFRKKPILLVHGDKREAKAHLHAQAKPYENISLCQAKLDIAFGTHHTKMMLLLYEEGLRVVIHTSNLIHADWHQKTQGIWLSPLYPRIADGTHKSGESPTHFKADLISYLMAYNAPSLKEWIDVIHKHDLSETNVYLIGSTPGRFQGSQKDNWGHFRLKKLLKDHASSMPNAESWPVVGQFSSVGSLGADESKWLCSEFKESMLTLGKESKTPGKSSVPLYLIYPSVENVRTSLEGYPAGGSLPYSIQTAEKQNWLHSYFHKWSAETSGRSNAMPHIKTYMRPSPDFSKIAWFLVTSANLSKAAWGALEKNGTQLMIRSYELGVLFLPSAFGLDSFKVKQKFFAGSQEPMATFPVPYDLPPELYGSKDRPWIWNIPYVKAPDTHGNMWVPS
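AlphaScreen read-out: signal falls as enzyme removes the 3' tyrosine-FITC from a 5'-biotinylated DNA oligo (15 nM, 5 min, RT). Enzyme was E. coli-made recombinant Tdp1 at 1 nM, exposed to compound for 15 min beforehand; beads 10 ug/ml, 10 min.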
VDR inhibitor: inhibitors of human vitamin D receptor | AID 504847 | Potency, µM, without a hit: max response, negative = inhibition, usual class: inhibitors | P11473 | 0.93% of 400,000 active | VDR-SRC2-3 peptide fluorescence polarization, 2 h
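After 23 nl compound addition and a short centrifugation, plates sat for 2 hours at ambient temperature; polarization of fluorescence then indicated loss of VDR binding to peptide SRC2-3.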
DT40 TDP1 CPT: growth inhibition of DT40 Tdp1-/-;hTDP1 cells with camptothecin (screen for TDP1 inhibitors) | 12% of 420,000 active | Potency, µM (doses to about 46.2 µM), for the others: at the highest dose activity change, negative = growth inhibition, hits mostly inhibitors | chicken DT40 Tdp1-/-;hTDP1 cells + 20 nM CPT, ATP luminescence, 48 h; further: nearly all actives have a fitted effect of over 55% in size
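Chicken DT40 Tdp1-/- cells complemented with human TDP1, 400 cells/well, exposed to compounds plus 20 nM camptothecin for at least 48 h at 37 C; viability read as ATP content by CellTiter-Glo luminescence.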
DT40 TDP1 no CPT: qHTS for Inhibitors of human tyrosyl-DNA phosphodiesterase 1 (TDP1): qHTS in cells in absence of CPT; Potency, µM (doses to about 46.2 µM), inactives show top-dose activity change, negative = growth inhibition, hits mostly inhibitors; DT40 Tdp1-/- hTDP1 cells, no CPT, ATP luminescence, 48 h; 15% of 420,000 active; further: nearly all actives have a fitted effect of over 55% in size
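Luminescent ATP content (CellTiter-Glo) served as the growth readout. Knockout chicken DT40 cells expressing human TDP1 were exposed to compounds without camptothecin for a minimum 48 hr at 37 °C.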
GCN5L2 inh: inhibitors of human GCN5L2 histone acetyltransferase. 0.21% of 390,000 active. GCN5L2 HAT assay, ThioGlo1 CoA-SH fluorescence. AID 504327. Potency, µM (series often up to 58.9 µM), inactives show top-dose activity change, negative = inhibition, hits mostly inhibitors. Q92830
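Titration-based screen in which CoA formation is detected via maleimide probe ThioGlo1 (50uM) turning fluorescent on thiol reaction; substrates H3(1-25) 75uM and acetyl-CoA 70uM, GCN5L2 20nM, 20 min incubation at room temperature.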
* = called active by the depositor; ? = inconclusive; . = no result given; [ ] = remark or other dose. An excerpt weighted towards active compounds, which were near 18% of everything screened. The call rests on the fitted dose curve; in most records, active means well fitted curve in the direction sought with a large enough effect; inconclusive means small, poorly fitted or top-dose-only effect, or another doubt; inactive means no such curve, though single readings can be large; an effect the other way counts as inactive or inconclusive. On the % scale 0 is the no-effect control and ±100 the full control effect; potency means the concentration at half of the fitted maximal effect.

SMILES	PLK1 PBD inh	TDP1 block	VDR inhibitor	DT40 TDP1 CPT	DT40 TDP1 no CPT	GCN5L2 inh
CCCCC(=O)Nc1ccc(C(=O)NNC(=O)c2ccco2)cc1	1%	6%	1%	14%	11%	-2%
COc1ccc(-c2ccccc2NC(=O)C2CCCN(Cc3ccc(C)o3)C2)cc1 (configuration not stated)	-11%	5%	6%	?	?	-8%
COc1ccccc1NC(=O)c1ccc(NC(=O)c2ccco2)cc1	-11%	.	15%	?	16µM*	-2%
CCc1cccc(NS(=O)(=O)c2ccc3c(c2)n(C)c(=O)n3C)c1	-4%	.	-12%	10µM*	9.2µM*	7%
Cc1ccc(NC(=O)N(Cc2ccc3c(c2)OCO3)Cc2cc3cc4c(cc3[nH]c2=O)OCCO4)cc1	-11%	-1%	-13%	18µM*	?	-3%
Cc1ccc(S(=O)(=O)C2CCN(c3nc(-c4cccs4)nc4ccccc34)CC2)cc1	.	-1%	2%	11µM*	?	.
CN(c1ccccc1)S(=O)(=O)c1ccc(Cl)c(C(=O)Nc2ccc(N3CCOCC3)cc2)c1	0%	1%	3%	3.3µM*	1.6µM*	-9%
COc1ccc(NC(=O)c2ccc(-n3cccn3)c([N+](=O)[O-])c2)cc1	-10%	-3%	0%	5%	?	-4%
CCc1nc(SCC(=O)c2ccc3c(c2)OCCO3)c2ccccc2n1	-18%	3%	?	?	?	-7%
Cc1ccc2nc(/C(C#N)=C/c3ccccc3C(=O)O)[nH]c2c1	-1%	.	3%	24%	3%	-11%
Cc1ccc(-c2n[nH]c3c2C(c2ccccc2)N(c2ccc(C(=O)O)cc2)C3=O)cc1 (configuration not stated)	?	.	-5%	10%	19%	5%
Cc1cccc2cc(CN(CC3CCCO3)C(=O)C3CC3)c(N(C)C)nc12 (configuration not stated)	.	.	.	-3%[9.04 µM]	1%	.
Cc1onc(-c2ccccc2)c1C(=O)OCC(=O)N1CCCCC1	-13%	.	.	-24%	?	.
COc1ccc(C2c3ccccc3Oc3ncn(CCN4CCOCC4)c(=N)c32)cc1OC (configuration not stated)	.	-6%	.	.	.	.
CCN(CC)S(=O)(=O)c1cccc(C(=O)N[C@H](C(=O)Nc2nc3ccccc3s2)C(C)C)c1	1%	6%	-11%	?	15µM*	-4%
Cc1c(C(=O)N2CCCC2)oc2c1-c1nn(CC(=O)NC(C)c3ccccc3)cc1CC2 (configuration not stated)	.	10%	10%	?	23µM*	2%
Cn1cccc1C(=O)N1CCC[C@@]2(CCN(C(c3ccccc3)c3ccccc3)C2)C1	.	.	?	?	?	-15%
CN(CCC#N)C(=O)COC(=O)c1ccccc1C(=O)c1ccc(Cl)c([N+](=O)[O-])c1	?	-2%	3%	16µM*	?	-1%
Cc1cccc(C(=O)Nc2cccc(C(=O)N3CCOCC3)c2)c1	3%	1%	8%	-2%	-3%	-1%
COc1ccccc1N=NNc1ccccc1OC	-2%	.	.	?	?	.
COC(=O)C1=C(O)C(C(=O)OC)C(c2ccc(C)cc2)C(C#N)(C#N)C1c1ccc(C)cc1 (configuration not stated)	-5%	1%	6%	5.2µM*	4.1µM*	-1%
Cc1cc2c(s1)c1cnn(Cc3c(F)c(F)cc(F)c3F)c(=O)c1n2C	.	-3%	.	.	.	.
O=C(CSc1nnc(COc2cccc3cccnc23)o1)N1CCc2ccccc21	-2%	2%	-11%	2.1µM*	2.3µM*	-6%
Cc1nc(SCC(=O)N2CCCc3ccccc32)c2oc3ccccc3c2n1	-10%	4%	-2%	16µM*	?	-2%
CC(=O)c1ccc(NC(=O)CC23CC4CC(C2)CC(n2nnc(C)n2)(C4)C3)cc1	-7%	0%	4%	?	13µM*	-8%
SMILES	PLK1 PBD inh	TDP1 block	VDR inhibitor	DT40 TDP1 CPT	DT40 TDP1 no CPT	GCN5L2 inh
COc1ccc(NC(=O)N(C)C[C@H]2Oc3c(NC(=O)c4ccncc4)cccc3C(=O)N([C@H](C)CO)C[C@@H]2C)cc1	-15%	0%	-23%	0.023µM*	-1%	3%
O=C(CCc1ccccc1)NNC(=O)COc1ccc(Br)cc1	-5%	-2%	-4%	0%	-8%	-6%
O=C(Cn1ncc(Cl)c(Cl)c1=O)N1CCN(S(=O)(=O)c2ccc3ccccc3c2)CC1	-13%	3%	-9%	2.9µM*	4.6µM*	1%
Cc1[nH]n(-c2ccccc2)c(=O)c1C(c1ccccc1[N+](=O)[O-])C(C#N)C#N (configuration not stated)	30µM*	.	89µM*	?	?	1%
COc1ccc2c(c1)nc(-c1cccc(Br)c1)c(=O)n2C(c1ccccn1)c1nc2ccccc2[nH]1 (configuration not stated)	-13%	.	.	?	?	.
CC(=O)OC[C@@H]1O[C@@H](O/N=C2/C[C@@H](O)[C@@H](O)[C@@H]3[C@@H]4C(=O)N(C5CCCCC5)C(=O)[C@H]4CC[C@H]23)[C@H](OC(C)=O)[C@H](OC(C)=O)[C@@H]1OC(C)=O	.	6%[21 µM]	.	.	.	.
CCOc1ccccc1NC(=O)Cc1csc(COc2cccc(C)c2)n1	.	-6%	-5%	?	?	-15%
O=S(=O)(NNc1ncc(C(F)(F)F)cc1Cl)c1ccc(F)cc1F	?	0%	-21%	?	21µM*	2%
Cc1c(C(=O)NNc2cc(=O)n(C)c(=O)n2C)cccc1[N+](=O)[O-]	-3%	.	-27%	?	6%	0%
CCc1noc(C)c1C(=O)N1CCN(S(=O)(=O)c2c(C)c(C)cc(C)c2C)CC1	3%	.	-15%	-12%	?	2%
CCOc1cc(/C=N/NC(=O)c2ccc(CN3CCOCC3)cc2)ccc1OCc1ccccc1	-9%	-2%	-17%	?	18µM*	0%
O=C(Nc1ccc([N+](=O)[O-])cc1)Nc1cnccn1	-7%	1%	12%	?	16µM*	-12%

Compound activity deposited in PubChem by National Center for Advancing Translational Sciences (NCATS).
